Bioassay records from PubChem BioAssay.
Mm-Cpn inhibitor = blocks the Methanococcus maripaludis chaperonin Mm-Cpn; purified Mm-Cpn ATPase, ADP Transcreener TR-FRET; Potency, µM (titrated, usually from 76.9 µM), for the others: at the top dose activity, negative = inhibition, usual class: inhibitors; 330,000 compounds, 0.031% hits; AID 504842; also: potency is read from the fitted curve at half-maximal effect; % is scaled to controls: 0 for no effect and ±100 for the full control effect; nearly all actives have a fitted effect of over 80% in size
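TR-FRET (320 nm excitation; 590 and 665 nm emission) reports ADP made from 10 uM ATP by 25 nM enzyme; compounds were preincubated 10 min, reaction run 30 min, both at 37°C.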
FUS yeast rescue = FUS proteinopathy suppression in yeast. Potency, µM (series often up to 76.6 µM), hits mostly activators. S. cerevisiae FUS-expressing, growth rescue, OD600, 24 h. 390,000 compounds, 0.24% hits;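 also: potency is read from the fitted curve at half-maximal effect; plate controls were DMSO vehicle for no effect and reference control for full effect; nearly all actives have a fitted effect of over 55% in size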
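Compound concentration series was pinned onto galactose-induced FUS-expressing yeast seeded at OD 0.005. Plates sat 24hr at 30C; absorbance at 600 nm gave growth. DMSO served as background control.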
CCT chaperon mod = cytosolic chaperonin activity modulation; 360,000 compounds, 0.3% hits; activity change, % (concentration not given with the values), hits read low; purified chaperonin ATPase assay, HTRF ADP detection, 30 min; in the data active = activity change below about -30%; also: % is scaled to controls: 0 for no effect and ±100 for the full control effect
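Enzyme 40 or 20 nM (batch-dependent) in Tris pH 7.4/KCl/MgCl2/DTT; cpd 76 uM single point; ATP 10 uM; 30 min 37 °C; Transcreener ADP HTRF detection, 30 min RT; ratio 665/615.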
Abeta yeast res = restores growth of yeast expressing A-beta42 peptide; Potency, µM (doses to about 46.1 µM), usual class: activators; yeast expressing A-beta42, growth rescue, OD600, 48 h; response scale: 0% DMSO, 100% iron-clioquinol control; AID 1347071; 410,000 compounds, 0.063% hits; also: potency is read from the fitted curve at half-maximal effect; nearly all actives have a fitted effect of over 55% in size
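Yeast growth medium received pinned compounds, then yeast cells expressing toxic A-beta were added; plates incubated at 30 C for 48 hr. Growth read as absorbance at 600 nm, normalized to DMSO and equimolar FeCl3 plus clioquinol controls.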
TDP43 rescue = TDP-43 toxicity inhibition in yeast | Potency, µM (titrated, usually from 46.1 µM), for the others: at the highest dose growth rescue (activation), actives largely listed as activators | TDP-43 expressing yeast growth rescue, BacTiter-Glo, 24 h | 410,000 compounds, 1.8% hits; also: potency is read from the fitted curve at half-maximal effect; % of control where 0% means no effect; nearly all actives have a fitted effect of over 50% in size
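Yeast cells expressing TDP-43 under galactose induction are exposed to compounds for 24 hr at 30 deg C. BacTiter-Glo luminescence measures growth, so protective compounds score as activators.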
aSyn yeast inh = inhibitors of alpha-synuclein toxicity in yeast; Yeast expressing alpha-synuclein, growth rescue, BacTiter-Glo, 24 h; Potency, µM (top dose mostly 46.1 µM), without a hit: top-dose growth rescue (activation), most hits filed as activators; 370,000 compounds, 0.14% hits; AID 652106; also: potency is read from the fitted curve at half-maximal effect; % of control where 0% means no effect; nearly all actives have a fitted effect of over 65% in size
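Rescue of yeast growth: cells expressing toxic alpha-synuclein, induced in galactose at OD600 0.02, incubated with compound 24 h at 30 C. ATP luminescence quantified growth; inhibitors of toxicity appear as activators.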
An asterisk follows results filed as active; i = inactive; u = inconclusive; x = no result given; [ ] = dose if it differs, or a comment. The list is not random: actives were taken first. Their share in the collection is about 2.3%. Unless noted, calls follow the shape of the dose curve; as a rule, active = well fitted curve in the direction sought with a large enough effect; inconclusive = small, poorly fitted or top-dose-only effect, or another doubt; inactive = no such curve, though single readings can be large; an effect the other way counts as inactive or inconclusive.

SMILES	Mm-Cpn inhibitor	FUS yeast rescue	CCT chaperon mod	Abeta yeast res	TDP43 rescue	aSyn yeast inh
COc1cccc(-c2nnc(SCc3cccnc3)o2)c1	1%	i	0	i	13µM*	21%
CCOCc1cc(CN2CCN(c3cccc(C(F)(F)F)c3)CC2)c(O)c2ncccc12	x	i	x	i	25µM*	x
CCN(C(=O)CSc1ccc2ccccc2n1)C1CCCCC1	1%	x	-3	i	22µM*	-13%
O=C(/C=C/c1cccc(F)c1)N1CCc2ccccc21	1%	i	-2	i	14%	1%
Cc1ccc(NC(=O)C(C)OC(=O)c2ccc(NC(=O)CC#N)cc2)cc1S(=O)(=O)N1CCOCC1 (configuration not stated)	-17%	14µM*	-1	i	-3%	-3%
Cc1cccc(Cn2cc(COC(=O)NCCc3ccccc3)nn2)c1	x	i	x	x	x	x
N/C(=N\OC(=O)c1ccc(F)cc1)c1ccc(Br)cc1	1%	i	0	i	3.2µM*	-12%
O=C(Nc1ccc(F)cc1)OCc1cn(Cc2ccccc2)nn1	x	i	x	x	x	x
CC1(Cc2ccc(F)c(Cl)c2)C(=O)Nc2c(Cl)cccc21 (configuration not stated)	x	i	-5	i	22µM*	3.5µM*
Cc1cc(/C=C2\C=Cc3ccccc32)cc(C)c1N	x	x	x	x	x	-22%
Brc1ccc2nc(-c3ccco3)c(Cc3ccsc3)n2c1	x	i	-2	i	3.2µM*	6%
Cc1ccc(Nc2nc(CSc3nnc(-c4ccc(F)cc4)n3C)cs2)cc1	-2%	x	1	i	18µM*	-18%
Oc1ccc(-c2csc(Nc3ccccn3)n2)c(O)c1	3%	i	-3	i	20µM*	-6%
CCOc1ccc(-c2ccc(C3=CC(=O)C[C@H](c4ccc(F)cc4)C3)cc2)cc1	x	i	1	i	11%	8%
COc1ccc(Nc2ncnc3c2nc2n3CCCCC2)cc1	x	i	x	i	u	x
COc1ccc(-c2csc(C(O)c3ccc(F)c(OC)c3)n2)cc1 (configuration not stated)	x	u	0	u	22µM*	18µM*
COc1ccc(Nc2nc(N3CCOCC3)nc(N3CCOCC3)n2)cc1	-8%	i	-1	i	-2%	-3%
Cc1nn(-c2ccccc2)c(C)c1/C=N\N1CCN(Cc2ccccc2Cl)CC1	x	i	x	x	x	x
CN(Cc1cnc2nc(N)nc(N)c2n1)c1ccc(C(=O)NC(CCC(=O)O)C(=O)O)cc1C(F)(F)F (configuration not stated)	x	x	-1	i	0%	-2%
S=C1NC(c2ccccc2)=NCN1c1ccccc1	1%	i	-3	i	13µM*	0%
COc1cccc2c1C(=O)/C(=C\c1ccc(N(C)C)cc1)C2	x	x	x	x	x	1%
CC(=O)Nc1nnc(SCc2cc(=O)c3cccc(Cl)c3[nH]2)s1	x	i	x	i	5%	x
CC(C#N)Sc1ncnc2sc3c(c12)CCC3 (configuration not stated)	0%	i	3	i	18%	1%
CCCCc1ccc(NC(=O)CC(C)=O)cc1	-3%	i	-2	i	6%	9%
Cc1ccc(NC(=O)C2CCCN(c3cnccn3)C2)cc1Cl (configuration not stated)	x	i	x	i	22µM*	x
SMILES	Mm-Cpn inhibitor	FUS yeast rescue	CCT chaperon mod	Abeta yeast res	TDP43 rescue	aSyn yeast inh
CC(C)c1ccc(/C=C/C2=NNC(=O)CC2)cc1	0%	i	1	i	11µM*	0%
Cc1nc(NC(=O)c2ccccc2)sc1C	1%	i	0	i	-20%	-6%
CN(C)c1ccc(/C=C/c2ccnc3ccccc23)cc1O	x	x	x	x	x	-10%
COc1cccc(NC(=O)CCc2nnc3n(CC(C)C)c(=O)c4ccccc4n23)c1	x	i	x	i	19%	x
CN(C)c1ccc(C(=O)NCCc2ccccc2-c2ccccc2CCC(=O)NCc2ccccc2)cc1	x	i	x	x	x	x
N#Cc1nc(COc2ccc(F)cc2)oc1N1CCCC1	-1%	i	2	i	0%	21%
CN(C)S(=O)(=O)c1ccc2c(c1)N(CC(=O)NCc1cccc(Br)c1)C(=O)CS2	x	i	x	i	19%	x
Cc1nc(-c2ccc(F)cc2)sc1CCNC(=O)c1ccccc1	x	i	x	i	18µM*	x
O=C(Nc1ccc2ccccc2c1)c1ccc(Br)o1	2%	i	-1	i	20µM*	-4%
COc1ccc(C(=O)NCc2nnc(SCC(=O)c3ccccc3)n2C)cc1	0%	i	-2	i	22%[9.22 µM]	4%
COc1ccc(N2CCN(C(=O)Cc3noc4ccc(C)cc34)CC2)cc1	x	i	x	i	11µM*	x
O=C(/C=C/c1ccncc1)c1ccc2c(c1)OCCO2	u	i	1	i	-8%[9.22 µM]	-4%
CC(=O)c1ccc(-c2[nH]c3ccccc3c2CCN2C(=O)c3ccccc3C2=O)cc1	x	i	1	i	19%	0%
Cc1ccc(C(=O)C2CCN(CC(=O)NC(C)C)CC2)cc1	x	i	x	x	x	x
CCn1c(C(=O)N2CCC(C(=O)N3CCN(c4ccc(OC)cc4)CC3)CC2)cc2sccc21	x	i	x	i	22µM*	x
COc1cc2c(oc(=O)c3cc(C)cc(OC)c32)c2c(C3OC(C)C(O)C(C)(O)C3O)ccc(O)c12 (configuration not stated)	x	x	0	i	u	6.3µM*
CCn1c(SCC(=O)O)nc2ccccc21	-1%	i	-1	i	17%	3%
Cc1nc(Cl)sc1C(=O)Nc1ccc(C(C)(C)C)cc1	1%	i	0	i	11µM*	-12%
NC(=S)NN=C1CCC(C2CCCCC2)CC1 (configuration not stated)	x	i	-2	3.2µM*	18%	-8%
COc1ccc(OCC(O)CNc2ccc(Br)cc2)cc1 (configuration not stated)	1%	i	-2	i	11µM*	21%
Cc1cc(/C([O-])=C(/C(=S)Nc2ccccc2)[n+]2ccccc2)c(C)n1-c1ccccc1	-3%	16µM*	0	i	6%	0%
O=C(Oc1ccccc1C(=O)Nc1ccccc1)c1ccccc1Br	2%	i	0	i	11µM*	-2%
COCc1cc(S(=O)c2ccc(Cl)cc2)nc(C)n1 (configuration not stated)	-2%	i	-3	i	15%	-17%
CCc1c(C)sc(NC(=O)C2CC(c3c(F)cccc3Cl)=NO2)c1C#N (configuration not stated)	1%	i	-1	i	20µM*	0%
N/C(=N\OC(=O)CC1CCCCC1)c1ccc(Br)cc1	0%	x	-3	i	7.9µM*	-19%
CCOC(=O)c1nnn(-c2nc(OC)nc(N3CCCCC3)n2)c1-c1ccccc1	1%	x	x	x	x	x
Cc1cc(C)c(NC(=O)/C=C\C(=O)O)c([N+](=O)[O-])c1	1%	i	1	i	16µM*	-64%
